Consider 14 compounds from PubChem BioAssay (NCATS).

Experiment [1] has as its target Lysosomal acid glucosylceramidase (Homo sapiens) (UniProt P04062). In words: Glucocerebrosidase-p2 (AID 348; in the data active means potency below about 10 µM; further: potency means the concentration at half of the fitted maximal effect). Conditions: purified GBA, blue fluorogenic substrate, 40 min. The method, boiled down:
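Compounds titrated from 0.6 nM upwards against 0.2 nM enzyme in pH 5.9 citric acid/KH2PO4, taurocholate, tween-20; blue fluorogenic substrate 80 uM, 40 min room temperature, stopped and read Ex 365/Em 440 for AC50.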

A short description of experiment [2]: AP1 Signaling Pathway (AID 357).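 Further: ME-180 reporter cells stimulated with EGF at its EC50 level; on the % scale 0 is the no-effect control and ±100 the full control effect.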 Particulars: ME-180 AP-1-bla reporter, EGF-induced, beta-lactamase ratio, 5 h; at 7.69 µM (top of the series) unless noted. In a few lines:
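In this screen, ME-180 cells in Opti-MEM with 0.5% dialyzed FBS received EC50 EGF and compound titrations for 5 h. AP-1 reporter beta-lactamase was detected via CCF4 ratio, giving AC50 for positive and negative modulators.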

The target in experiment [3] is Cytochrome P450 1A2 (Homo sapiens) (UniProt P05177). The experiment in a line: p450-cyp1a2 (AID 410; calls by dose curve; further: potency means the concentration at half of the fitted maximal effect;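 on activity change, negative = inhibition: -100% = full effect of reference inhibitor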). Conditions: recombinant CYP1A2, luciferin-ME demethylation, luminescence; series mostly up to 11.4 µM. The method, boiled down:
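Luminescent readout of luciferin formed from Luciferin-ME by human CYP1A2; data normalized against complete inhibition by 57 uM furafylline. Enzyme 20nM, substrate 100uM at Km, 100mM KPO4 buffer, 60 min reaction at room temperature.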

Experiment [4] in a line: NFAT Signaling Pathway (AID 444).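 Further: carbachol stimulus at about its EC50 of 1 µM final; on the % scale 0 is the no-effect control and ±100 the full control effect.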 Conditions: Jurkat NFAT-bla M1, carbachol, beta-lactamase ratio, 5 h; at 7.69 µM (top of the series) unless noted. In a few lines: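 Jurkat cells carrying an NFAT-driven β-lactamase reporter and co-transfected muscarinic M1 receptor were treated with compound plus carbachol (1 uM final, an EC50 level) for 5 h at 37 °C. CCF4 loading followed for 1 h at RT; 460/530 nm ratio gave %activity.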

Experiment [5] in a line: Stat Signaling Pathway (AID 446).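 Further: ME-180 cervical cancer cells given 40 pM IL-6 alongside compound; SIE-controlled beta-lactamase reporter measured as 460/530 nm FRET emission ratio; on the % scale 0 is the no-effect control and ±100 the full control effect.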 Conditions: ME-180 (cervical carcinoma) SIE beta-lactamase reporter, IL-6 stimulated, 5 h; at 7.69 µM (top of the series) unless noted. In a few lines:
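ME-180 SIE-bla cells; overnight plating; cpd + IL-6 40 pM, 5 h, 37 C; LiveBLAzer 2.5 h RT; 460/530 nm emission ratio. Normalized to 300 pM IL-6 and 125 nM JAK inhibitor controls.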

Experiment [6] addresses Glucocorticoid receptor (Homo sapiens) (UniProt P04150). In words: GR-GFP Redistribution (AID 450;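 active means compounds whose dose series gives a full or clear partial fitted curve of increased nuclear translocation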; further: potency means the concentration at half of the fitted maximal effect). Particulars: U2OS GR-GFP nuclear translocation, laser cytometry, 2 h.
Experiment [7] shares this target. In words: GR-EFC Redistribution (AID 451; calls by dose curve; further: potency means the concentration at half of the fitted maximal effect). Particulars: CHO-K1 GR-EFC translocation, beta-gal luminescence, 2 h. The method, boiled down:
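CHO-K1 cells stably expressing nuclear-localized β-gal enzyme acceptor and GR fused C-terminally to the enzyme donor fragment; ligand-driven nuclear translocation restores β-gal by complementation. Compounds titrated up to 46 uM final, 2 h at 37 °C; luminescence read.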

For experiment [8], the target named is Mitogen-activated protein kinase 10 (Mus musculus) (UniProt Q61831). In words: JNK3 AlphaScreen Assay (AID 530).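 Further: kinase came from lysate of stimulated human HepG2 cells; signal reports phosphorylation of biotinylated GST-cJun 1-79 at Ser73 with 10 µM ATP; on the % scale 0 is the no-effect control and ±100 the full control effect.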 Particulars: JNK3 lysate, c-Jun phosphorylation; series mostly up to 11.4 µM. In a few lines:
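Inhibitors reduce antibody binding to phosphorylated biotin-cJun, lowering AlphaScreen luminescence. Lysates from HepG2 cells pre-activated by IL-1beta plus TNF-alpha supplied JNK3; compounds were titrated.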

The target in experiment [9] is 3',5'-cyclic-AMP phosphodiesterase 4B (Homo sapiens) (UniProt Q07343). In words: qHTS Assay for Inhibitors of PDE-IV (AID 607; active means well fitted activation curve with a large enough effect in the main read-out, with a control signal flat, not every such curve was filed as active; further: % of control where 0% means no effect). Particulars: HEK293 ACTOne CNG channel cells, membrane potential fluorescence; series mostly up to 22.9 µM. The method, boiled down: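 ACTOne HEK293 cells carry a modified cAMP-gated CNG channel and express endogenous PDE4; plated 1000 cells/well, compounds up to 22.9 uM final. Membrane-potential dye fluorescence (ex 535/em 590) was read; parental cells received 10 uM forskolin + 100 uM RO 20-1724.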
Chain of 3',5'-cyclic-AMP phosphodiesterase 4B (Homo sapiens) (Q07343 whole entry, looked up): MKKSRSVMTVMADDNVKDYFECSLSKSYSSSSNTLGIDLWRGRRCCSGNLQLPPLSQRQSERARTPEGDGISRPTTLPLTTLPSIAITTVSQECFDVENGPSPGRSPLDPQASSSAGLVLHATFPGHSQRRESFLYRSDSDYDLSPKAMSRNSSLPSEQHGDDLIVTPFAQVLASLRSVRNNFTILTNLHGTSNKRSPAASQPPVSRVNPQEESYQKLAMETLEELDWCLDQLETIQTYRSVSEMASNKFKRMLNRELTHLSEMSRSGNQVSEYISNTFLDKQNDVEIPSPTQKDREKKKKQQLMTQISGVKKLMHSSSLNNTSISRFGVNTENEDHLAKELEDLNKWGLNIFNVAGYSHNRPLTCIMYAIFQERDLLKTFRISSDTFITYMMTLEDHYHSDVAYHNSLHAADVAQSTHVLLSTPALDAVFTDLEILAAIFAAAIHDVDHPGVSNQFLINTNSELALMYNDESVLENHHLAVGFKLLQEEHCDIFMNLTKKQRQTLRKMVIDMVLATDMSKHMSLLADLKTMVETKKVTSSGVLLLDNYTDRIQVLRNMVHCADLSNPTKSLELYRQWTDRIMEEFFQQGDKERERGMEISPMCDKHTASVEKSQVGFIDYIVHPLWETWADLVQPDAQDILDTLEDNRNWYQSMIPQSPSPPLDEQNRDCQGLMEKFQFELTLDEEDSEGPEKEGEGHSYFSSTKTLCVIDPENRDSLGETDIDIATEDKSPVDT

Experiment [10] has as its target Cytochrome P450 2D6 (Homo sapiens) (UniProt P10635). The experiment in a line: qHTS Assay for Inhibitors and Substrates of Cytochrome P450 2D6 (AID 891; active means well fitted curve in the direction sought with a large enough effect; an effect the other way counts as inactive or inconclusive; further: nearly all actives have a fitted effect of over 60% in size; further: potency means the concentration at half of the fitted maximal effect). Conditions: recombinant CYP2D6, luciferin-ME EGE luminescence; series mostly up to 11.4 µM. In a few lines: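 Human CYP2D6 (5 nM) with 30 uM Luciferin-ME EGE (at Km) in 100 mM KPO4, compound preincubated 10 min, then NADPH regeneration system for 60 min at room temperature. Luciferin read by luminescence; normalized to 1.43 uM quinidine.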

Experiment [11] deals with Cytochrome P450 3A4 (Homo sapiens) (UniProt P08684). In words: qHTS Assay for Activators of Cytochrome P450 3A4 (AID 885; active means well fitted curve in the direction sought with a large enough effect; an effect the other way counts as inactive or inconclusive; further: nearly all actives have a fitted effect of over 65% in size). Particulars: recombinant CYP3A4, Luciferin-PPXE luminescence, 60 min; series mostly up to 11.4 µM. In a few lines: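 20nM CYP3A4 + 25uM Luciferin-PPXE (=KM), 200mM KPO4; cpd 10 min RT; NADPH regen, 60 min RT; stop w/ detection buffer, 20 min; luminescence. Normalized to 57 uM ketoconazole.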
Chain of Cytochrome P450 3A4 (Homo sapiens) (P08684 whole entry, looked up): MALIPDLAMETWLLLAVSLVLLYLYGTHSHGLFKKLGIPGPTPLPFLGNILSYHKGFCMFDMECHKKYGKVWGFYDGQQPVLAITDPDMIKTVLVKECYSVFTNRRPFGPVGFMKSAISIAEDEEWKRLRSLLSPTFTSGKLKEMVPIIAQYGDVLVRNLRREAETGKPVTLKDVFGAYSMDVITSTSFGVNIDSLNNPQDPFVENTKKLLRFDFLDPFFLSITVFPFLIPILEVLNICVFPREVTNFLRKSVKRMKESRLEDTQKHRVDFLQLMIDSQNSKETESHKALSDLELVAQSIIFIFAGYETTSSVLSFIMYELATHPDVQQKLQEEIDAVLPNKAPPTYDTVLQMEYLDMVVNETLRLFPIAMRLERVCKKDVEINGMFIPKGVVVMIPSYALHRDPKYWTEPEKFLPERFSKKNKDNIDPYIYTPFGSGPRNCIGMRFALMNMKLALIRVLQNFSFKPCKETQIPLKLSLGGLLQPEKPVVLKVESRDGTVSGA
(In qHTS, concentration-response curves come from the screen itself.)

Experiment [12] concerns the target Cytochrome P450 2C19 (Homo sapiens) (UniProt P33261). In words: qHTS Assay for Inhibitors and Substrates of Cytochrome P450 2C19 (AID 899; active means well fitted curve in the direction sought with a large enough effect; an effect the other way counts as inactive or inconclusive; further: nearly all actives have a fitted effect of over 60% in size; further: potency means the concentration at half of the fitted maximal effect). Conditions: recombinant CYP2C19, luciferin-H EGE luminescence; series mostly up to 11.4 µM. The method, boiled down: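 Human CYP2C19 (5nM) with Luciferin-H EGE at 10uM (its KM) in 50mM KPO4 was preincubated with compound for 10 min at 37C. NADPH regeneration started a 60 min 37C reaction. Luciferin was read by luminescence, normalized to 57uM ketoconazole.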

Unmarked numbers belong to inactive results. Records with an inconclusive call do not appear. Activity calls are given as the source filed them. Unless noted, the call rests on the fitted dose curve; in most records, active means well fitted curve in either direction with a large enough effect (not every such curve was filed as active); inconclusive means small, poorly fitted or top-dose-only effect, or another doubt; inactive means flat fitted curve, though single readings scatter.

Chain of Cytochrome P450 2D6 (Homo sapiens) (P10635 whole entry, looked up): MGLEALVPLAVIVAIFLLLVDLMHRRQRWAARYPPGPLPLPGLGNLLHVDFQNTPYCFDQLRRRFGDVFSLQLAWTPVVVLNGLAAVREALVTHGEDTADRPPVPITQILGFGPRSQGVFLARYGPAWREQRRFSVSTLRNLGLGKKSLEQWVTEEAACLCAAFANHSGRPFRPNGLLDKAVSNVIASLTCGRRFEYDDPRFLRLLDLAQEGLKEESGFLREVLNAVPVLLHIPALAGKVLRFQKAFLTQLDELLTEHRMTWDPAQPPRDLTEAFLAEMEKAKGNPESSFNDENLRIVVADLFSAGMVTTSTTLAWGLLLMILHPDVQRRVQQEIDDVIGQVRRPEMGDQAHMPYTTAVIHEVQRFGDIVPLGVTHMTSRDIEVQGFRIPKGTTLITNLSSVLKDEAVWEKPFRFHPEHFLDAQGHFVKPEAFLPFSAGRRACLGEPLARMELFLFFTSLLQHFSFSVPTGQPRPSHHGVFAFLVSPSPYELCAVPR
Chain of Glucocorticoid receptor (Homo sapiens) (P04150 whole entry, looked up): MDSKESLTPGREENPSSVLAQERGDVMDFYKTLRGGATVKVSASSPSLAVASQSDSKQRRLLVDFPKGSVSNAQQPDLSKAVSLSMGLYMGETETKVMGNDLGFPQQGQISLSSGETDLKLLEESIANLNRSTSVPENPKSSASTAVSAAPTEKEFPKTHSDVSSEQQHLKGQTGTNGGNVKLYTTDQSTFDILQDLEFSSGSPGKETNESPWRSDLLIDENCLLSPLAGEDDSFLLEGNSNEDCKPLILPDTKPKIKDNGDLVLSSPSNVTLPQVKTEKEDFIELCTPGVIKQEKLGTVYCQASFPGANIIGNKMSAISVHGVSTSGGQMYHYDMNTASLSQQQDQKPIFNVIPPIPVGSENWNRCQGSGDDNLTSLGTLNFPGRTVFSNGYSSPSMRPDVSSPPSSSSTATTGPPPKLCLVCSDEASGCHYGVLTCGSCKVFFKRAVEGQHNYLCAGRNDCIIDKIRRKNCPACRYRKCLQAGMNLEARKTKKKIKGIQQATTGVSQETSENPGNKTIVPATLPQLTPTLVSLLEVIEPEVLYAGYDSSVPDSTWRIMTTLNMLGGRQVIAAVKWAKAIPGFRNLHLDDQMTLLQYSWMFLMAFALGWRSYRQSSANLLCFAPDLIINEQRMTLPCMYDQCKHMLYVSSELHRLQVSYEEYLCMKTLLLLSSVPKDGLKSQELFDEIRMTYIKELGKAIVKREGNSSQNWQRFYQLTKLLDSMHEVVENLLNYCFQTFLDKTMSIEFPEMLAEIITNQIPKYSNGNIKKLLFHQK
Chain of Cytochrome P450 1A2 (Homo sapiens) (P05177 whole entry, looked up): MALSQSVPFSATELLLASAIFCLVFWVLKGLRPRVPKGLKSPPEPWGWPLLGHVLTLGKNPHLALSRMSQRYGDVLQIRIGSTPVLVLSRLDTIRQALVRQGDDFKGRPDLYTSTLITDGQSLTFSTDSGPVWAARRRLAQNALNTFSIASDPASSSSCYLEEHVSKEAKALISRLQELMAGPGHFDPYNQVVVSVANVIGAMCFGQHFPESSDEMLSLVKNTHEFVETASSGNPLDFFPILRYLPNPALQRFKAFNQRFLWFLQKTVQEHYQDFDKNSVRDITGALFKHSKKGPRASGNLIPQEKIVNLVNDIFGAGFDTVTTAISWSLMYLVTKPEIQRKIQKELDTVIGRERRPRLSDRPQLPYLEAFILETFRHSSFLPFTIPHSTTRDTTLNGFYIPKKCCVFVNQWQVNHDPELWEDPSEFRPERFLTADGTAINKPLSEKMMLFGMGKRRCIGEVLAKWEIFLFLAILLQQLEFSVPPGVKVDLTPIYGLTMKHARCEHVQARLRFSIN
Chain of Lysosomal acid glucosylceramidase (Homo sapiens) (P04062 whole entry, looked up): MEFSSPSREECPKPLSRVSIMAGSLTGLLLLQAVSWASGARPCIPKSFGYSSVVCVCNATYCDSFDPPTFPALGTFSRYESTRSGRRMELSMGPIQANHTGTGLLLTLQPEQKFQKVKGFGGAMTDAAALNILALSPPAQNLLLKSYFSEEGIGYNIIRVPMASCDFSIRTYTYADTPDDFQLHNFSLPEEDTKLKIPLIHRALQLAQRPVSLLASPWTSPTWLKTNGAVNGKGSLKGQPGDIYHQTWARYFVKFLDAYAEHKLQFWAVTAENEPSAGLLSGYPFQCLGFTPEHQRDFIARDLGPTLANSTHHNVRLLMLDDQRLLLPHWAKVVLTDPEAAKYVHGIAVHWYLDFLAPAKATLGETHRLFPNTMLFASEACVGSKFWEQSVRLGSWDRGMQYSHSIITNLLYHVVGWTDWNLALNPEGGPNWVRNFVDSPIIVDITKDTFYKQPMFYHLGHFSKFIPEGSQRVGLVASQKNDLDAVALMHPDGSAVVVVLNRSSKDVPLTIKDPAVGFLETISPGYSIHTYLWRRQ
Chain of Cytochrome P450 2C19 (Homo sapiens) (P33261 whole entry, looked up): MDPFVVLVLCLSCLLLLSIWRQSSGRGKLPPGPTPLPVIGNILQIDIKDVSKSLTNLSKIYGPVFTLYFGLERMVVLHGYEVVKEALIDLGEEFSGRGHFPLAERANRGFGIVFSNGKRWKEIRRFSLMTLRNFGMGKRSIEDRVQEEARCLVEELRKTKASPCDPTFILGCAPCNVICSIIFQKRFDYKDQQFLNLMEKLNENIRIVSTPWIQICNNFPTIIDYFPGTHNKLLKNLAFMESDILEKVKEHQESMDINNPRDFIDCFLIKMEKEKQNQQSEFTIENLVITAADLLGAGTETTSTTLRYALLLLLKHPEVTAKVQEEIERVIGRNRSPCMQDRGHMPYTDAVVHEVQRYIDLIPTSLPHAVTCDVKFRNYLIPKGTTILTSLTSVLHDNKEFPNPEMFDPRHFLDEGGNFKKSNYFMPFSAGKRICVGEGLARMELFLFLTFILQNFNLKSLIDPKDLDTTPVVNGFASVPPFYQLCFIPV

Take `CC(C)(CN)CN`: the Potency in experiment [1] is over 11.4 µM; in experiment [6], over 46 µM; in [7], over 9.22 µM. The figures for the activity change, negative = inhibition in experiment [2] and in experiment [4] were 0.738% and 2.82%, respectively. Besides, the Potency entry in experiment [3], in experiment [8], in experiment [9] and in [10] was “inactive” each time. In experiment [5], the activity, negative = inhibition is 0.176%.
As for `c1ccc2sc(SCCSc3nc4ccccc4s3)nc2c1`, the Potency is over 11.4 µM in experiment [1], 0.794 µM (active) in experiment [3], over 46 µM in experiment [6] and over 9.22 µM in [7]. The activity change, negative = inhibition was 8.08% in experiment [2] and -22.4% in experiment [4]. For the same compound, the activity, negative = inhibition in [5] was 2.32%. For the same compound, the Potency result in experiment [8], in experiment [9] and in experiment [10] was “inactive” in each case.
Regarding `O=C(O)c1cc2ccccc2c(S(=O)(=O)O)c1O`, the Potency was over 11.4 µM in experiment [1], over 46 µM in experiment [6] and over 9.22 µM in experiment [7]. Further, the activity change, negative = inhibition in [2] was 2.94%; in experiment [4], 7.56%. For the same compound, the Potency result in experiment [3], in experiment [8], in [9] and in experiment [10] was “inactive” in each case. Further, in experiment [5], the activity, negative = inhibition was 3.56%.
For the compound `COc1cc2c(cc1OC)C(CCN)=NCC2`, the Potency was over 11.4 µM in experiment [1], 5.01 µM (active) in experiment [3], over 46 µM in experiment [6] and over 9.22 µM in experiment [7]. Also, the results for the activity change, negative = inhibition in experiment [2] and in [4] were 7.92% and -11.2%, respectively. Besides, in [5], the activity, negative = inhibition was 8.17%. Besides, the Potency result in experiment [8], in experiment [9], in experiment [11] and in experiment [12] was “inactive” each time.
In the case of `CC(C)NC1(C(N)=O)CCN(Cc2ccccc2)CC1`, the Potency in [1] was over 11.4 µM; in [6] it was over 46 µM; in experiment [7], over 9.22 µM; in experiment [10], 0.631 µM (active). For the same compound, the activity change, negative = inhibition is 0.245% in experiment [2], 7.6% [at 2.29 µM] in [3] and -10.3% in experiment [4]. For the same compound, the activity, negative = inhibition in experiment [5] is -5.76%. Moreover, the Potency entry in experiment [8] and in experiment [9] was “inactive” throughout.
As to `NCCCc1c(-c2ccccc2)nc(N)[nH]c1=O`, the Potency in experiment [1] was over 11.4 µM; in experiment [6], over 46 µM; in experiment [7] it was over 9.22 µM. The activity change, negative = inhibition in [2] was 0.759%; in [4], 4.17%. For the same compound, the Potency entry in experiment [3], in [8], in experiment [9] and in experiment [10] was “inactive” throughout. Also, the activity, negative = inhibition in experiment [5] was 9.18%.
In the case of `Clc1cc2c(c(CSC3=NCN(CC4CC4)CN3)c1)OCOC2`, the Potency in [1] was over 11.4 µM; in [3] it was 3.16 µM (active); in experiment [6], over 46 µM; in experiment [7], over 9.22 µM; in [10] it was 0.199 µM (active). In addition, the activity change, negative = inhibition in experiment [2] is 5.83%; in experiment [4] it was -19.2%. For the same compound, the activity, negative = inhibition in experiment [5] was 0.512%. For the same compound, the Potency result in [8] and in experiment [9] was “inactive” in each case.
Turning to `CCOC(=S)SCC(=O)O`, the results for the Potency in [1], in experiment [6] and in [7] were over 11.4 µM, over 46 µM and over 9.22 µM, respectively. Further, the activity change, negative = inhibition was 3.32% in experiment [2] and 9.65% in experiment [4]. Also, the Potency entry in experiment [3], in [8], in experiment [9] and in experiment [10] was “inactive” throughout. Also, in experiment [5], the activity, negative = inhibition is 16.6%.
On to `S=C1SCN(C2CCCCCCCCCCC2)CN1C1CCCCCCCCCCC1`, for which the Potency in [1] is over 11.4 µM; in experiment [6], over 46 µM; in [7] it was over 9.22 µM; in experiment [12], 3.98 µM (active). For the same compound, the figures for the activity change, negative = inhibition in experiment [2], in experiment [3] and in [4] were -6.27%, -14.7% [at 2.29 µM] and 6.16%, respectively. For the same compound, the activity, negative = inhibition in [5] was -6.56%. Besides, the Potency result in experiment [8], in experiment [9] and in [11] was “inactive” each time.
As to `Oc1ccc2ccccc2c1CN(Cc1c(O)ccc2ccccc12)C1CCCCC1`, the Potency was over 11.4 µM in experiment [1]; 0.631 µM (active) in [3]; over 46 µM in experiment [6]; over 9.22 µM in experiment [7]; 0.631 µM (active) in experiment [10]. Also, the values for the activity change, negative = inhibition in [2] and in experiment [4] were 3.63% and -9.52%, respectively. The activity, negative = inhibition in [5] was -14.2%. The Potency entry in [8] and in experiment [9] was “inactive” in each case.
For the compound `O[C@@H](COc1ccc(Cl)cc1Cl)CN1CCCC1`, the Potency in experiment [1] is over 11.4 µM; in [3], 5.01 µM (active); in experiment [6] it was over 46 µM; in [7], over 9.22 µM; in experiment [10], 0.316 µM (active). For the same compound, the activity change, negative = inhibition in experiment [2] was 7.86%; in experiment [4], 2.25%. The activity, negative = inhibition in experiment [5] is 4.26%. The Potency result in experiment [8] and in experiment [9] was “inactive” each time.
For the compound `N/C(CC/C(N)=N/O)=N\O`, the Potency in experiment [1] is over 11.4 µM; in [6] it was over 46 µM; in experiment [7], over 9.22 µM. In addition, the activity change, negative = inhibition in [2] is -3.76%; in [4], 7.17%. For the same compound, the Potency entry in experiment [3], in experiment [8], in [9] and in experiment [10] was “inactive” each time. Besides, the activity, negative = inhibition in experiment [5] is -0.993%.
Take `Cc1ccc(C)c(NC(=O)NCc2ccc(Cl)cc2)c1`: the Potency was over 11.4 µM in experiment [1]; 0.794 µM (active) in experiment [3]; over 46 µM in [6]; over 9.22 µM in experiment [7]; 3.98 µM (active) in [10]; 1.58 µM (active) in experiment [12]. Also, the values for the activity change, negative = inhibition in experiment [2] and in experiment [4] were 4.89% and -4.37%, respectively. The activity, negative = inhibition in experiment [5] was 8.15%. Moreover, the Potency result in experiment [8], in [9] and in experiment [11] was “inactive” throughout.
As to `COc1c(O)ccc2c1CN1CCc3cc4c(cc3[C@@H]1C2)OCO4`, the Potency in experiment [1] was over 11.4 µM; in [3], 0.501 µM (active); in [6], over 46 µM; in experiment [7] it was over 9.22 µM; in experiment [10], 0.158 µM (active). Also, the activity change, negative = inhibition was -4.62% in experiment [2] and -25.2% in experiment [4]. The activity, negative = inhibition in [5] was 7.58%. Besides, the Potency result in experiment [8] and in experiment [9] was “inactive” each time.
